High-throughput results from PubChem BioAssay.
FLuc counter: qHTS profiling assay for firefly luciferase inhibitor/activator using purifed enzyme and Km concentrations of substrates (counterscreen for miR-21 project); Luciferin 4-monooxygenase (Photinus pyralis), P08659; purified FLuc, Km substrates, luminescence inhibition; Potency, µM (series often up to 57.5 µM), without a hit: at the top dose activity change, negative = inhibition, most hits filed as inhibitors; actives 6.9% (n = 360,000); AID 588342, 2011;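 further: plate controls were vehicle for no effect and reference inhibitor for full effect; nearly all actives have a fitted effect of over 55% in size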
Target sequence (P08659 whole entry, looked up): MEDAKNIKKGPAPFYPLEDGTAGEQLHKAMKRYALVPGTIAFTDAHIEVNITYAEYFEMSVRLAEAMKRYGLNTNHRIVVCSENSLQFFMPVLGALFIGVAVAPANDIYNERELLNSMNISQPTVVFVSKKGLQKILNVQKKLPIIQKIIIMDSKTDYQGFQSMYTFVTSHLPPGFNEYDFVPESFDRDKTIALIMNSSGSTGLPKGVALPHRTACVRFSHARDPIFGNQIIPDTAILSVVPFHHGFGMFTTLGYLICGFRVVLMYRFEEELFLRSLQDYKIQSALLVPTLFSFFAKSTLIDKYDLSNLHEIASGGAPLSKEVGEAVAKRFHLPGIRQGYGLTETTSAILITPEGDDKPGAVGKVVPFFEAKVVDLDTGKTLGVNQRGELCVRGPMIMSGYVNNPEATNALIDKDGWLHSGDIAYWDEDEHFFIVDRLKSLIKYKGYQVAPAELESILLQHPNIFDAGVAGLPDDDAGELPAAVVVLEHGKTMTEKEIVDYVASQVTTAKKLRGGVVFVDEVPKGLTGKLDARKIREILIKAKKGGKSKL
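Purified P. pyralis luciferase (10nM final) with 10uM D-luciferin and 10uM ATP (Km levels) in 50mM Tris acetate pH 7.5, 10mM Mg acetate, 0.01% Tween-20, 0.05% BSA; qHTS 6-point titration, ~60 µM downward; luminescence read.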
p53 reactivation: qHTS assay for re-activators of p53 using a Luc reporter | H1299 p53-A138V BP100-luciferase reporter, luminescence, 24 h | Potency, µM (top dose mostly 92.2 µM), inactives show top-dose activity change, positive = activation, usual class: activators | actives 0.063% (n = 320,000) | AID 504706, 2011; further: % of control where 0% means no effect; nearly all actives have a fitted effect of over 45% in size
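H1299 (p53-null), stable ts p53-A138V + BP100-Luc; 1000 cells/well, Opti-MEM/10% FBS; cpd 4 pt, 1:5; 24 h, 37 deg C, 5% CO2; detection reagent 10 min RT; luminescence.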
SMN2 splice up: qHTS Assay for Enhancers of SMN2 Splice Variant Expression; HEK293 SMN2-luciferase splicing reporter, luminescence, 30-36 h; Potency, µM (series often up to 46.1 µM), inactives show top-dose activity change, positive = activation, usual class: activators; actives 2.8% (n = 210,000); further: % of control where 0% means no effect; nearly all actives have a fitted effect of over 55% in size
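qHTS luciferase splicing reporter: luminescence rises when SMN2 exon 7 is included in transfected HEK293 cells. Compound exposure lasted 30-36 h at 37C, with 4.5 mM final sodium butyrate as control, followed by a ONE-Glo read.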
NPC1 prom act: qHTS Assay for NPC1 Promoter Activators; Huh7 NPC1 promoter luciferase reporter, 24 h; Potency, µM (titrated, usually from 9.22 µM), without a hit: at the top dose activation, hits mostly activators; actives 2.4% (n = 320,000); further: % of control where 0% means no effect; nearly all actives have a fitted effect of over 60% in size
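Readout is luciferase luminescence, reflecting NPC1 promoter activation in stably transfected Huh7 cells after 24 h compound exposure at 37 °C in reduced-serum medium with 10% FBS.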
ELG1 genotox: qHTS screen for small molecules that induce genotoxicity in human embryonic kidney (HEK293T) cells expressing luciferase-tagged ELG1; HEK293T ELG1-luciferase reporter, luminescence, 16 h; Potency, µM (series often up to 46 µM), without a hit: at the top dose activity change, positive = activation, hits mostly activators; actives 1.3% (n = 330,000); further: % of control where 0% means no effect; nearly all actives have a fitted effect of over 60% in size
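HEK293T cells expressing luciferase-tagged ELG1 were treated with compound or DMSO for 16 hr at 37°C. Luciferase activity was then read after 30 min with ONE-Glo at room temperature; rising signal flags genetic stress.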
Rab9 promoter act: qHTS Assay for Rab9 Promoter Activators; Huh7 Rab9 promoter-luciferase reporter, luminescence, 24 h; Potency, µM (doses to about 9.22 µM), inactives show top-dose activation, negative = inhibition, hits mostly activators; actives 2.8% (n = 320,000); AID 485297, 2010; further: % of control where 0% means no effect; nearly all actives have a fitted effect of over 60% in size
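Luciferase signal after 10 min detection reagent at ambient indicates Rab9 promoter upregulation; stably transfected Huh7 cells were treated 24 h with compound in DMSO at 37 °C, 5% CO2.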
Active calls of the source: *; [ ] = remark or other dose. Sampled rows, rich in hits. Any-hit rate of the full collection: about 7.4%. The call rests on the fitted dose curve; in most records, active means well fitted curve in the direction sought with a large enough effect; inconclusive means small, poorly fitted or top-dose-only effect, or another doubt; inactive means no such curve, though single readings can be large; an effect the other way counts as inactive or inconclusive. Potency means the concentration at half of the fitted maximal effect.

Results for CCOC(=O)C1CCN(C(=O)Nc2ccc3c(c2)nc(C)n3C)CC1 ?
FLuc counter: -0.3%; p53 reactivation: inconclusive; SMN2 splice up: 11.2µM*; NPC1 prom act: inconclusive; ELG1 genotox: inconclusive; Rab9 promoter act: inconclusive

How did CCc1ccc(C(=O)CN2C(=O)NC3(CCc4ccccc43)C2=O)cc1 (stereo not given) do in these assays?
FLuc counter: inconclusive; p53 reactivation: -1.6%; NPC1 prom act: 2.5%; ELG1 genotox: -2.2%; Rab9 promoter act: 5.6%

What do the screens show for `O=C(CCCN=C1NS(=O)(=O)c2ccccc21)OCC(=O)c1ccccc1Cl`?
FLuc counter: inconclusive; p53 reactivation: 10.6%; NPC1 prom act: 6.2%; ELG1 genotox: 0.6%; Rab9 promoter act: 3.9%

Results for Cc1ccc(N2CC(c3nc(-c4ccc(Cl)cc4)no3)CC2=O)cc1F (stereo not given) ?
FLuc counter: -0.5%

Results for O=C(N/N=C/c1ccc2c(c1)OCO2)c1ccc(Cl)cc1Cl ?
FLuc counter: inconclusive; p53 reactivation: 22.1%; NPC1 prom act: 2.2%; ELG1 genotox: 2.0%; Rab9 promoter act: 3.0%

How did Cc1cccc(C(=O)NCC(c2cccs2)S(=O)(=O)c2cccs2)c1 (stereo not given) do in these assays?
FLuc counter: 3.8%

How did CCCCN(CCCC)c1ncnc2c1cnn2-c1cccc(C)c1 do in these assays?
FLuc counter: -8.3%

What do the screens show for `CC(=O)c1c(O)c(C)c(O)c2c1OC1=CC(=O)C(C(C)=O)C(=O)[C@@]12C` (stereo not given in full)?
FLuc counter: 0.1%; p53 reactivation: 1.3%; NPC1 prom act: -5.1%; ELG1 genotox: -15.4%; Rab9 promoter act: -4.3%

How did N#C/C(=C\c1ccc(OCc2ccc(C(=O)O)cc2)cc1)C(=O)N1CCOCC1 do in these assays?
FLuc counter: 16.9µM*; p53 reactivation: 10.8%; SMN2 splice up: 1.58µM*; NPC1 prom act: inconclusive; ELG1 genotox: inconclusive; Rab9 promoter act: 2.82µM*

What do the screens show for `CC1CCCCN1C(=O)CSc1nnc(-c2ccco2)o1` (stereo not given)?
FLuc counter: 15.1µM*; p53 reactivation: inconclusive; NPC1 prom act: 1.78µM*; ELG1 genotox: 20.6µM*; Rab9 promoter act: 2µM*

What do the screens show for `O=C(CBr)Nc1c2c(nn1-c1ccccc1)CSC2`?
FLuc counter: 1.4%; p53 reactivation: 2.1%; NPC1 prom act: -5.8%; ELG1 genotox: 1.0%; Rab9 promoter act: -2.4%

What do the screens show for `C=CCNC(=S)NC(=O)c1oc2ccccc2c1C`?
FLuc counter: 9.53µM*; p53 reactivation: 24.3%; SMN2 splice up: inconclusive; NPC1 prom act: inconclusive; ELG1 genotox: inconclusive; Rab9 promoter act: 3.98µM*

What do the screens show for `Cc1nc2ccccc2c(=O)n1/N=C/c1ccccn1`?
FLuc counter: 0.7%; p53 reactivation: inconclusive; SMN2 splice up: 10.4%; NPC1 prom act: 3.3%; ELG1 genotox: 6.1%; Rab9 promoter act: 24.0%

Results for O=C(CCc1nc2sc3c(c2c(=O)[nH]1)CCCC3)N1CCN(c2ccccc2)CC1 ?
FLuc counter: 0.3%; p53 reactivation: -1.8%; NPC1 prom act: 1.6%; ELG1 genotox: -2.7%; Rab9 promoter act: -1.4%

Results for Cc1cc(=O)n2[nH]c(N)c(N=Nc3ccccc3)c2n1 ?
FLuc counter: inconclusive; p53 reactivation: -9.8%; SMN2 splice up: 18.5%; NPC1 prom act: -1.8%; ELG1 genotox: -6.0%; Rab9 promoter act: 2.2%

How did Cc1noc(C)c1CSc1nc2ccccc2s1 do in these assays?
FLuc counter: inconclusive; p53 reactivation: 15.6%; SMN2 splice up: -11.6%; NPC1 prom act: -4.3%; ELG1 genotox: inconclusive; Rab9 promoter act: 0.6%

How did COCCn1c(-c2cc(OC)c(OC)c(OC)c2)nc2oc3ccccc3c(=O)c2c1=O do in these assays?
FLuc counter: -0.4%; p53 reactivation: 3.8%; SMN2 splice up: 14.1µM*; NPC1 prom act: -0.8%; ELG1 genotox: -8.6%; Rab9 promoter act: 2.0%

How did c1ccc2c(c1)Cn1nc(Cc3nc4c(s3)CCCC4)nc1-2 do in these assays?
FLuc counter: 16.9µM*; p53 reactivation: 8.9%; SMN2 splice up: inconclusive; NPC1 prom act: 5.7%; ELG1 genotox: inconclusive; Rab9 promoter act: inconclusive

Results for COc1ccc(/C=N/NC(=O)c2ccoc2C)cc1O ?
FLuc counter: inconclusive; p53 reactivation: 15.1%; SMN2 splice up: inconclusive; NPC1 prom act: 11.6%; ELG1 genotox: inconclusive; Rab9 promoter act: 24.2%

Results for COC(=O)c1ccc(OC(=O)/C=C/c2ccco2)cc1 ?
FLuc counter: 2.39µM*; p53 reactivation: 9.4%; NPC1 prom act: 0.0%; ELG1 genotox: 2.6%; Rab9 promoter act: 1.2%

How did O=[N+]([O-])/C=C\c1ccc(N2CCCC2)c(F)c1 do in these assays?
FLuc counter: inconclusive; p53 reactivation: -8.1%; SMN2 splice up: 5.62µM*; NPC1 prom act: 15.8%; ELG1 genotox: -9.1%; Rab9 promoter act: 26.8%

What do the screens show for `CCOc1ccc(N=C(/C(C(=O)C(=O)N2CCOCC2)=C(/O)c2ccccc2)c2ccccc2)cc1`?
FLuc counter: inconclusive; p53 reactivation: 10.5%; NPC1 prom act: 3.98µM*; ELG1 genotox: inconclusive; Rab9 promoter act: inconclusive

How did Cc1cccc(NC(=O)c2cnc3sccn3c2=O)c1 do in these assays?
FLuc counter: 3.38µM*; p53 reactivation: 6.4%; NPC1 prom act: 0.891µM*; ELG1 genotox: inconclusive; Rab9 promoter act: 0.447µM*

What do the screens show for `CCCCCCCC1=Cc2ccccc2C(C(C(=O)OC)C(=O)OC)N1C(=O)OC` (stereo not given)?
SMN2 splice up: -7.7%[9.22 µM]

What do the screens show for `Cc1c2cccc(Sc3ccccc3)c2c2c3c(cccc13)[S+](c1ccccc1)C2` (stereo not given)?
SMN2 splice up: -1.9%[9.22 µM]

What do the screens show for `O=C(O)c1cc(N/N=C/c2ccc3c(c2)OCO3)ccc1Cl`?
FLuc counter: 0.757µM*; p53 reactivation: -9.6%; SMN2 splice up: 4.47µM*; NPC1 prom act: 0.282µM*; ELG1 genotox: inconclusive; Rab9 promoter act: 0.1µM*

How did CCOc1ccccc1OCC(=O)Nc1ccc(N2CCOCC2)cc1N1CCOCC1 do in these assays?
FLuc counter: -2.3%; p53 reactivation: -2.9%; NPC1 prom act: -3.6%; ELG1 genotox: -1.3%; Rab9 promoter act: -2.3%
